Test results as given in PubChem BioAssay (NCI).
Several values for one entry are separate records, joined by “and”; a condition that tells them apart may be missing. Equal values may be shown once. Compounds without any hit were thinned out: in the full panel of roughly 83,000, 20% have a hit.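 The endpoint reported here, percent growth, reads 100 for growth as untreated, 0 for no net growth and -100 for all cells dead.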 Activity calls are given as the source filed them. Rule for the calls: active = growth percent below 10; inactive = the rest.

What was measured:
Assay in all cases: NCI-60 one-dose screen, 48 h (100 = growth as untreated, 0 = no growth, -100 = all killed)
Details in all cases: 10 µM unless noted
RPMI-8226 leukemia = test system: RPMI-8226 leukemia
OVCAR-5 ovarian = test system: OVCAR-5 ovarian
OVCAR-4 ovarian = test system: OVCAR-4 ovarian
SK-OV-3 ovarian = test system: SK-OV-3 ovarian
IGROV1 ovarian = test system: IGROV1 ovarian
OVCAR-3 ovarian = test system: OVCAR-3 ovarian
HS 578T breast = test system: HS 578T breast
NCI/ADR-RES ovarian = test system: NCI/ADR-RES ovarian
T-47D breast = test system: T-47D breast
BT-549 breast = test system: BT-549 breast

Measured: growth

CC[C@](O)(C(=O)O)c1cc2n(c(=O)c1CO)Cc1cc3ccccc3nc1-2
inactive: SK-OV-3 ovarian 12.4% | HS 578T breast 29.4%
active: RPMI-8226 leukemia -36% | OVCAR-5 ovarian 9.24% | OVCAR-4 ovarian -19.4% | IGROV1 ovarian -48.1% | OVCAR-3 ovarian -42.3% | NCI/ADR-RES ovarian 2.02% | T-47D breast -6.44% | BT-549 breast -34.5%

CCC(=O)OC1CCn2c1nc1c2C(=O)C(C)=C(N2CC2)C1=O (stereo not given)
active: RPMI-8226 leukemia 2.94% | SK-OV-3 ovarian -53.8% | IGROV1 ovarian -6.18% | OVCAR-3 ovarian -18.5% | HS 578T breast -5.47% | NCI/ADR-RES ovarian 1.27% | BT-549 breast -79.1%
inactive: OVCAR-5 ovarian 13.5% | OVCAR-4 ovarian 13.2% | T-47D breast 70.2%

CCC1(O)CC(OC2CC(N(C)C)C(OC3CC4OC5CC(=O)C(C)OC5OC4C(C)O3)C(C)O2)c2c(cc3c(c2O)C(=O)c2c(O)ccc(O)c2C3=O)C1C(=O)OC (stereo not given)
inactive: SK-OV-3 ovarian 16.1%
active: RPMI-8226 leukemia -53% | OVCAR-5 ovarian -16.1% | OVCAR-4 ovarian -53.9% | IGROV1 ovarian -78.1% | OVCAR-3 ovarian 4.8% | HS 578T breast -37% | NCI/ADR-RES ovarian -20% | T-47D breast -2.73% | BT-549 breast -76.3%

CCCCCCCCCCCC1CCCC(C)N1 (stereo not given)
active: RPMI-8226 leukemia -34.7% | IGROV1 ovarian -40.3%
inactive: OVCAR-5 ovarian 88.8% | OVCAR-4 ovarian 85.5% | SK-OV-3 ovarian 121% | OVCAR-3 ovarian 90.9% | HS 578T breast 64.5% | NCI/ADR-RES ovarian 82.7% | T-47D breast 102%

COc1ccccc1/C=C(/C)[N+](=O)[O-]
inactive: OVCAR-5 ovarian 104% and 91.1% | OVCAR-4 ovarian 105% and 102% | SK-OV-3 ovarian 115% and 81.6% | IGROV1 ovarian 71.5% and 95.9% | OVCAR-3 ovarian 78.2% and 101% | HS 578T breast 97.2% and 118% | NCI/ADR-RES ovarian 95.1% and 104% | T-47D breast 35.7% and 86.6% | BT-549 breast 83.6% and 101%
0.614% (active) and 118% (inactive): RPMI-8226 leukemia

CC[C@@]1(O)C[C@H](OC2CC(N(C)C)C(OC3CC(O)C(OC4CCC(=O)C(C)O4)C(C)O3)C(C)O2)c2c(cc3c(c2O)C(=O)c2c(O)ccc(O)c2C3=O)[C@H]1C(=O)OC (stereo not given in full)
active: RPMI-8226 leukemia -33.9% | OVCAR-5 ovarian 1.64% | OVCAR-4 ovarian -36.5% | IGROV1 ovarian -49.2% | OVCAR-3 ovarian 0.51% | HS 578T breast 9.34% | BT-549 breast -4.5%
inactive: SK-OV-3 ovarian 33.1% | NCI/ADR-RES ovarian 11% | T-47D breast 18%

Oc1cc[c]([Hg][Cl])cc1
inactive: RPMI-8226 leukemia 91.2% | OVCAR-5 ovarian 116% | OVCAR-4 ovarian 100% | SK-OV-3 ovarian 135% | IGROV1 ovarian 87.8% | OVCAR-3 ovarian 91% | HS 578T breast 85.5% | NCI/ADR-RES ovarian 107% | BT-549 breast 128%

CC1=C2C(=O)[C@H]3[C@@H](CC=C4C[C@@H](O)CC[C@@]43C)[C@@H]2CC[C@]12O[C@@H]1C[C@H](C)CN[C@H]1[C@H]2C
inactive: RPMI-8226 leukemia 92% | OVCAR-5 ovarian 94% | OVCAR-4 ovarian 96.3% | SK-OV-3 ovarian 101% | IGROV1 ovarian 26.1% | OVCAR-3 ovarian 140% | HS 578T breast 118% | NCI/ADR-RES ovarian 101% | T-47D breast 107%

COC1CC(CC2CCC(C)C(C(C)C(=O)O)O2)OC2(OC(C)(C3CCC(C)(C4OC(C5OC(O)(CO)C(C)CC5C)CC4C)O3)CC2C)C1C (stereo not given)
inactive: OVCAR-5 ovarian 14% | SK-OV-3 ovarian 44% | HS 578T breast 14.3% | NCI/ADR-RES ovarian 36.7% | T-47D breast 15.9%
active: RPMI-8226 leukemia -45% | OVCAR-3 ovarian 9.34% | BT-549 breast -52.6%
